Test results as given in PubChem BioAssay AID1117319 (Southern Research Institute, 2015).
Where “and” joins values, the source holds several entries; their conditions need not be identical. Equal entries are not always repeated. Among all 260,000 compounds or so, about 1,500 (0.58%) were called active. About 5% were inconclusive and are not listed.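 How the source made its calls: active means inhibition above a set limit at one or more doses, reproduced on every date tested; inconclusive means results disagree between test dates, or hit never tested in dose response; inactive means the rest.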 A selection follows. Potency and affinity values are given separately.

The compounds below were run against Virion infectivity factor (Human immunodeficiency virus type 1 group M subtype B (isolate BH10)) + Virion infectivity factor (Human immunodeficiency virus type 1 group M subtype B (isolate BRU/LAI)) + Virion infectivity factor (Human immunodeficiency virus type 1 group M subtype B (isolate PCV12)) + Virion infectivity factor (Human immunodeficiency virus type 1 group M subtype B (isolate HXB2)) + DNA dC->dU-editing enzyme APOBEC-3G (Homo sapiens) (UniProt P69720+P69721+P69722+P69723+Q9HC16) (assay: HIV-1 Vif–A3G interaction blockers – biochemical, TR-FRET, GST-Vif 1-94, biotin-A3G peptide, dose response retest, primary screen (AID 1117319;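 further: Vif residues 1-94 fused to GST binding biotinylated APOBEC3G peptide 110-148; 0% = full assay without inhibitor and 100% = GST in place of GST-Vif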)). Conditions: TR-FRET GST-Vif / biotin-A3G peptide binding; active compounds read high.

inhibition, inactive:
O=C(CNS(=O)(=O)c1ccc(Br)cc1)N1CCN(c2ccc(F)cc2)CC1 -8.26%
O=C(O)CNC(=O)CCn1nnc2ccccc2c1=O -2.36%
CCOc1cccc2sc(NC(=O)c3ccc(Br)s3)nc12 -37.3%
Cc1ccc(NC(=O)CCC(=O)N/N=C/c2cccs2)cc1C -6.77%
Cc1cc(C)n2c(SCCC(C)C)nnc2n1 10.9%
CCOC(=O)Oc1ccc2c(=O)c(Oc3cccc(C)c3)coc2c1 0.27%
CC(=O)N1CCSc2ccc(S(=O)(=O)NCCc3ccc(C)cc3)cc21 2.49%
Cc1ccc(SCc2c(C(=O)N/N=C/c3ccc(C)o3)nnn2-c2nonc2N)cc1 -4.93%
N#Cc1ccc(OCc2cccc(S(=O)(=O)N3CCOCC3)c2)cc1 0.78%
c1ccc(-c2nnc(-c3ccco3)o2)cc1 -6.32%
CC(/C=C/c1ccco1)=N/NC(=O)c1ccc(C)nc1 1.76%
O=C(N/N=C/C=C/c1ccccc1)c1cccnc1 -6.59%
CC(/C=C/c1ccco1)=N\NC(=O)c1cccc(Cl)c1 -1.59%
CC(/C=N/NC(=O)c1cccnc1)=C\c1ccco1 28.6%
CCc1c(C#N)c(SCCC(=O)Nc2cccc(OC)c2)nc2c1C(=O)CC(C)(C)C2 -3.29%
CC(C)(Cc1ccccc1)NC(=O)C(=O)c1cn(CC(=O)N2CCOCC2)c2ccccc12 6.86%
O=C(/C=C/c1ccccc1F)c1cccc([N+](=O)[O-])c1 -5.2%
O=C(CN(C(=O)CNS(=O)(=O)c1ccc(F)cc1)c1ccc(F)cc1)NCc1ccco1 -4.81%
Cc1ccc(/C=N/N2CCN(Cc3ccccc3)CC2)cc1 -2.27%
Cc1ccc(NCc2nnc(SCC(=O)Nc3ncc(C)s3)n2CC2CCCO2)c(C)c1 (centres undefined) -1.98%
CC(=O)Nc1ccc(NC(=O)CSc2nnc(CNc3ccc(F)cc3)n2CC2CCCO2)cc1 (centres undefined) -7.5%
COC(=O)Cn1ncc2c3ccccc3n(C)c2c1=O 4.81%
CC(=O)N(c1ccc2oc(=O)sc2c1)S(=O)(=O)c1ccccc1 7.75% and 2.73%
COc1ccc(OC)c(S(=O)(=O)N(C(C)=O)c2ccc3oc(=O)sc3c2)c1 13.9%
CCC(C)NC(=O)C1CCC(CNS(=O)(=O)c2ccc3c(c2)CC(C)N3C(C)=O)CC1 (centres undefined) 4.98%
CCCOC(=O)c1c(NC(=O)CCC(=O)O)sc2c1CCCCC2 8.05%
Cc1ccc(OCCNC(=O)c2ccccc2N)cc1 8.93%
CC(=O)C1=C(c2ccccc2)NC(=O)NC1c1ccccc1OCC(=O)Nc1ccccc1 (centres undefined) -2.45%
S=C(NCCc1ccccc1)Nc1ncccn1 4.03%
O=C(N/N=C/c1ccc[nH]1)c1ccc(COc2cccc3cccnc23)cc1 9.25%
O=C1CCC/C(=N\NC(=O)c2ccc(CSc3cccc4cccnc34)cc2)C1 5.86%
CC(Nc1nc(-c2ccccc2O)nc2ccccc12)c1ccccc1 (centres undefined) 4.08%
CCOc1ccc(-c2cc(N3C(=O)Nc4ccccc4N3O)on2)cc1 19.2%
O=c1cc(-c2ccc(O)cc2)oc2ccc(O)cc12 28.2%
COc1c(O)c(O)c2oc(-c3ccccc3)cc(=O)c2c1OC -3.24%
O=C(O)c1ccccc1C(=O)NC1CCCc2ccccc21 (centres undefined) -5.37%
Cc1cc(C)c(NC(=O)CN(C)CC(=O)N(C)CC(=O)Nc2c(Cl)cccc2Cl)c(C)c1 -11.3%
COc1ccc(CCNC(=O)COC(=O)/C=C/c2cccs2)cc1 8.83%
C=C(C)C1Cc2c(C)nn(-c3ccccn3)c2C1 (centres undefined) -1.81%
Cc1nn(-c2ccccn2)c2c1-c1nc(N)ncc1CC2 5.31%
Nc1nc(SCC(=O)c2c(N)n(Cc3ccccc3)c(=O)[nH]c2=O)n[nH]1 -2.67%
CCCC(=O)NC(Nc1c(C)n(C)n(-c2ccccc2)c1=O)C(Cl)(Cl)Cl (centres undefined) -6.76%
COc1ccc(CNS(=O)(=O)c2c(C)[nH]c(C)c2C(=O)N2CCCCC2)cc1 -4.48%
CCOC(=O)Cc1cc(=O)n2[nH]c(-c3ccccc3)cc2n1 3.98%
CCOC(=O)Cc1cc(=O)n2[nH]c(C(C)(C)C)cc2n1 2.01%
O=C1CCCC(O)=C1N=Nc1ccc(Cl)c(Cl)c1 -7.94%
CC(=O)N1CCc2cc(N=NC3=C(O)CCCC3=O)ccc21 11.2%
O=Cc1cc(N=Nc2cccc(C(=O)O)c2)ccc1O 8.26%
O=C(O)c1cccc(N=NN2CCOCC2)c1 0.39%
O=C1CCCC(O)=C1N=Nc1cccc(S(=O)(=O)N2CCOCC2)c1 -9.52%
Cc1nc2ccc(N=NC3=C(O)CCCC3=O)cc2s1 19.7%
O=C1CCCC(O)=C1N=Nc1ccc2ncsc2c1 1.8%
CC1(C)CC(=O)C(N=Nc2ccc(S(=O)(=O)N3CCOCC3)cc2)=C(O)C1 4.95%
Cc1cc(C)c2c(N)c(C(=O)N3CCc4ccccc4C3)sc2n1 2.97%
O=C(CSc1ccccc1C(=O)O)NC12CC3CC(CC(C3)C1)C2 -8.39%
COC(=O)C1=C(C)OC(N)=C(C#N)C1c1ccsc1 (centres undefined) -0.64%
O=C(/C=C/c1ccc(F)cc1)Nc1cccc(S(=O)(=O)N2CCOCC2)c1 -3.16%
Cc1ccc(/C=C/C(=O)Nc2nnc(C)s2)o1 30.1%
Cc1cnc(NC(=O)/C=C/c2ccc(Br)o2)s1 20.7%
COc1ccc(NC(=O)/C=C/c2ccc(C)o2)cc1S(=O)(=O)N1CCOCC1 22.6%
Cc1ccc(/C=C/C(=O)Nc2ccc(S(N)(=O)=O)cc2)o1 5.06%
Cc1ccc(/C=C/C(=O)Nc2ccncc2)o1 26.1%
Cc1cc(-c2nnc(CCC(=O)N3CCN(Cc4cccc(F)c4)CC3)o2)c(C)o1 -7.15%
COc1ccc(OC)c(CN2CCN(C(=O)c3cccs3)CC2)c1 1.09%
COc1ccc(Oc2nc(-c3cccnc3)nc3ccccc23)cc1 -18.5%
CCC(OC(=O)c1nsc(Cl)c1Cl)C(=O)NC(C)(C)CC (centres undefined) -6.48%
CC(NC(=O)c1cccc(S(=O)(=O)N2CCN(Cc3ccccc3)CC2)c1)c1ccc(Cl)cc1 (centres undefined) 3.65%
CCOC(=O)c1cn2nc(Oc3ccc(NC(C)=O)cc3)ccc2n1 -0.1%
CC(NC(=O)c1ccc2nc(Cc3cccc(Cl)c3)oc2c1)c1ccncn1 (centres undefined) 0.5%
CN(C)C(=O)CCc1ccc2c3c([nH]c2c1)[C@]1(CCC2CCCC2)[C@@H](C(=O)N2CCOCC2)C[C@H](CC(=O)NCCC2=CCCCC2)C(=O)N1CC3 4.07%
CCOc1ncccc1C(=O)OCC(=O)NC1CCCCCC1 -6.35%
Cc1cc(S(=O)(=O)Nc2ncnc3sccc23)ccc1F 1.05%
CCOC(=O)C(C)/C(C)=N/NC(=O)CCC(=O)Nc1cc(C)ccc1C (centres undefined) 3.1%
CCOC(=O)c1nc(C)n(-c2ccc(Cl)cc2Cl)n1 23.2%
CCOC(=O)c1nn(-c2ccccc2C)c(=O)c(C#N)c1C 12.1%
O=C(Oc1c(-c2ccccc2)oc2ccccc2c1=O)c1ccccc1 -7.08%
Cc1ccccc1NC(=O)c1c(C)[nH]c(=S)c(C#N)c1-c1ccc(Cl)cc1 -0.84%
N#Cc1c(-c2ccc(Cl)cc2)c2c([nH]c1=S)CCCC2 -9.58%
COc1ccc(OC)c(-c2c3c([nH]c(=S)c2C#N)CCCC3)c1 -14.3%
N#Cc1c(-c2cccnc2)c2c([nH]c1=S)CCCC2 28.4%
Cc1ccc(-c2c(C(=O)Nc3ccccc3C)c(C)[nH]c(=S)c2C#N)o1 17.8%
COc1ccc(-c2c3c([nH]c(=S)c2C#N)CCC3)cc1 -9.25%
CC(=O)OC1CC[C@@]2(C)C(CCC3C2CC(=O)[C@@]2(C)C3CC3CC(C)=CC(=O)C32)C1 (some centres undefined) -1.09%
CC(Oc1ccccc1F)C(=O)NNC(=O)CCS(=O)(=O)c1ccccc1Cl (centres undefined) 3.79%
CC1CC(C)(C)NC(=S)N1CCC(=O)N1CCc2ccccc2C1 (centres undefined) -8.29%
CC1(C)C(=O)NCCN1C(=O)CCC(=O)O -4.36%
Cc1ccc(CNC(=O)C2CC3Cn4c(nc5cc6ccccc6cc54)C3N2C)o1 (centres undefined) 5.41%
O=C(CSc1ccc(-c2nc3ccccc3[nH]2)cn1)Nc1ccc(S(=O)(=O)N2CCCC2)cc1 -5.26%
O=C(CSc1nnc(NC(=O)c2cccc(Cl)c2)s1)NCC1CCCO1 (centres undefined) 3.82%
CCOc1cc(N2CCOCC2)c(OCC)cc1NC(=O)COc1ccc2ccc(=O)oc2c1 -0.33%
COc1ccccc1C(c1nnnn1Cc1ccco1)N1CCN(c2cccc(C)c2C)CC1 (centres undefined) 25.8%
O=C(c1cc(COc2ccc3ncccc3c2)on1)N1CCC[C@H]1CO 1.67%
COC(=O)C1CCCCN1C(=O)c1cc(COc2cccc3cccnc23)on1 (centres undefined) 4.07%
COc1cccc(CNC(=O)CCCN2C(=O)C(c3ccccc3)Oc3cccnc32)c1OC (centres undefined) -2.88%
